Source: PubChem
NadD block – inhibitors of S. aureus NadD, primary screen, biochemical, colorimetric, uHTS; purified NadD enzyme, colorimetric absorbance read-out; inhibition, % at 20 µM; hit rate 0.78% among 360,000; AID 602399, 2012; in the data active = inhibition above about 26%
pCIP destab – p/CIP-EGFP fusion destabilizers, primary screen, fluorescence, F442A cells | hit rate 0.01% among 290,000 | decrease of EGFP signal, % at 10 µM | AID 1984, 2009 | 16 h | Q05BA5;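 active = EGFP signal decrease of at least 30% at 10 µM or well 3 SD below plate mean, unless failing retest; inactive = the rest, including hits failing retest or dose response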
PHOSPHO1 block – PubChem AID 1565. recombinant PHOSPHO1, absorbance phosphatase assay. hit rate 1.1% among 290,000. inhibition, % at 13.3 µM. Phosphoethanolamine/phosphocholine phosphatase (Homo sapiens), Q8TCT1; in the data active = inhibition above about 60%
Target sequence (Q8TCT1 whole entry, looked up): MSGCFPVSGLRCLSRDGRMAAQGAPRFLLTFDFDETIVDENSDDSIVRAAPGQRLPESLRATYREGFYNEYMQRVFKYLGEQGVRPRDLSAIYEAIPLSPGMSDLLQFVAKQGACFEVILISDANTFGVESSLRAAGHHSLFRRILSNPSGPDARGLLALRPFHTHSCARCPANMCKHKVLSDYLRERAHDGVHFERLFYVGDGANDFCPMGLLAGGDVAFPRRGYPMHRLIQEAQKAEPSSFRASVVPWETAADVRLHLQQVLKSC
UBC9 SUMO inh – inhibitors of in vitro SUMOylation cascade, primary screen, biochemical, HTRF, uHTS. SUMO-conjugating enzyme UBC9 (Homo sapiens), P63279. HTRF SUMOylation assay, SAE1/SAE2 + UBC9. inhibition, % at 35 µM. hit rate 0.36% among 290,000; in the data active = inhibition above about 50%, passing the limit was not always enough; inconclusive = no clear call, values can overlap the other calls
Target sequence (P63279 whole entry, looked up): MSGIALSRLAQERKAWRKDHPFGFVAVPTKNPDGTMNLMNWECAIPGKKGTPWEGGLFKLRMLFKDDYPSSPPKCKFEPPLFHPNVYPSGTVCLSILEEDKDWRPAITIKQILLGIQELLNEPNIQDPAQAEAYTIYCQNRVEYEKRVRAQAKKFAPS
Of the large screens only hits and unclear results are named; the others gave an inactive call. A selection: hits, their analogues and other compounds. The true share with any hit is near 1.8%.

COc1ccc(CN2C(=O)C(CC(=O)NCc3cccs3)CC(C(=O)N(C(C)C)C(C)C)=C2C)cc1 (centres undefined)	none (no result: pCIP destab, PHOSPHO1 block, UBC9 SUMO inh)
Cc1nc2sc(C(c3ccco3)N3CCN(c4ccccc4F)CC3)c(O)n2n1 (centres undefined)	PHOSPHO1 block 94
CCCCn1c(=S)[nH]c2ccc(N3CCOCC3)cc2c1=O	none (no result: NadD block)
S=C(Nc1cccc2ccccc12)NN1CCOCC1	PHOSPHO1 block 93.6
O=C(O)c1cc(-c2ccc3c(c2)OCCO3)n[nH]1	PHOSPHO1 block 60.1
COc1ccc(C#Cc2ccc(C3=CC(=O)CC(C)(C)C3=O)cc2)cc1	none (no result: pCIP destab, PHOSPHO1 block, UBC9 SUMO inh)
Cc1ccc2nc3c(cc(C(=O)NCc4ccco4)c(=N)n3Cc3ccco3)c(=O)n2c1	UBC9 SUMO inh 73.6
CC(C)(C)NC(=O)C1c2ccccc2OCC(=O)N1Cc1ccc2c(c1)OCO2 (centres undefined)	none (no result: pCIP destab, PHOSPHO1 block, UBC9 SUMO inh)
O=C(CN1C(=O)S/C(=C\c2ccc(-c3cc(C(=O)O)ccc3Cl)o2)C1=O)Nc1ccc2c(c1)OCO2	NadD block 53.4, UBC9 SUMO inh 83.9
Cc1cc(C)c(NC(=O)c2ccc3c(c2)C(=O)N(Cc2cccnc2)C3=O)c(C)c1	none
Cn1c(CNC(=O)c2ccco2)nnc1SCC(=O)Nc1cccc(Br)c1	PHOSPHO1 block 93
CCn1c(C)c(C(C)=O)c(N2CCN(c3ccc(F)cc3)CC2)nc1=S	PHOSPHO1 block 102
CSC1=N/C(=C\c2ccc(C)s2)C(=O)S1	none
COc1ccc(NC(=O)C2CC(=O)n3cnnc3S2)cc1 (centres undefined)	PHOSPHO1 block 103.8
CCn1c2ccccc2c2cc(NC(=O)CSc3nnc(C4CC4)n3Cc3ccco3)ccc21	NadD block 32
CSc1nsc(/C=C/Nc2ccc(Cl)cc2)c1C#N	none
Cc1ccc(-c2cc(C(=O)N/N=C/c3ccco3)n[nH]2)s1	UBC9 SUMO inh 63
CCCCCC(=O)Nc1nc(C)c(-c2csc(Nc3cc(Cl)ccc3C)n2)s1	PHOSPHO1 block 69.6
CNc1cncc(-c2ccc(C)cc2)n1	none (no result: pCIP destab, PHOSPHO1 block, UBC9 SUMO inh)
CC(C)(C)c1ccc(-c2n[nH]c(=S)n2/N=C/c2ccncc2)cc1	none
O=C(CSc1nnc(NC2CCCCC2)s1)Nc1ccc2c(c1)C(=O)c1ccccc1C2=O	NadD block 46
C[C@@H]1CCCCO[C@@H](CN(C)S(=O)(=O)c2cn(C)cn2)[C@@H](C)CN([C@H](C)CO)C(=O)c2cc(NC(=O)Nc3ccc(C(F)(F)F)cc3)ccc2O1	none (no result: pCIP destab, PHOSPHO1 block, UBC9 SUMO inh)
COc1cc(OC)c(C2CC(=O)N3CN(C)CSC3=C2C#N)cc1OC (centres undefined)	none
Cn1cc(Cl)c(C(=O)NNC(=S)NCc2ccco2)n1	none
CC1(c2ccc(Cl)cc2)NC(=O)N(CC(=O)N2CCc3ccccc32)C1=O (centres undefined)	none (no result: pCIP destab, PHOSPHO1 block, UBC9 SUMO inh)
CCCCOC1(c2ccccc2)NC(=S)NN=C1c1ccccc1 (centres undefined)	PHOSPHO1 block 71 (no result: NadD block)
Nc1ccc2nn(-c3cccc4ccccc34)nc2c1	UBC9 SUMO inh 58
COCCN=C1Sc2nc3ccc(C)cc3cc2CN1Cc1ccco1	PHOSPHO1 block 97
CC(C)Cc1nnc(NC(=O)CN2C(=O)c3ccccc3C2=O)s1	none
CCOC(=O)C1=C(CSc2nc3c(cc2C#N)CN(C)CC3)OC(N)=C(C#N)C1c1ccc(F)cc1 (centres undefined)	PHOSPHO1 block 67
Cc1c(NC(=O)c2ccc(F)c(S(=O)(=O)N3CCOCC3)c2)c(=O)n(-c2ccccc2)n1C	none
CCOc1cc2c(c3c1C(c1ccccc1)N(S(=O)(=O)c1ccc(C)cc1)C3)C(=O)C=CC2=O (centres undefined)	NadD block 46 (no result: pCIP destab, PHOSPHO1 block, UBC9 SUMO inh)
CC(=O)N(/N=C1\Sc2ccccc2C1=O)c1ccc(C)cc1C	PHOSPHO1 block 94
COc1ccc(CCCc2nnc(SCC(=O)Nc3ccc(C)c(C)c3)o2)cc1	PHOSPHO1 block 85
CCOc1ccc(/C=N/NC(=O)Cc2csc(Nc3cccc(C(F)(F)F)c3)n2)c(OCC)c1	none
O=C1c2ccccc2C(c2nnnn2Cc2ccccc2)N1CCCN1CCOCC1 (centres undefined)	none (no result: pCIP destab, PHOSPHO1 block, UBC9 SUMO inh)
COCCN=C1Sc2nc3cc(C)c(C)cc3cc2CN1Cc1cccs1	none
CCCC(=O)Nc1nc2ccc(OCC)cc2s1	none
COCCCn1c(-c2ccc(S(=O)(=O)N3CCOCC3)cc2)csc1=Nc1ccccc1	PHOSPHO1 block 69
CCn1c(=O)n(CC)c2cc(N3CCCC3)c(NC(=O)c3cccc(OC)c3)cc21	none
COc1ccc2ccccc2c1C1CC(=O)N2CN(C)CSC2=C1C#N (centres undefined)	none
COc1cccc(/C=N/NC(=O)c2cc(-c3ccccn3)nc3ccccc23)c1O	NadD block 48 (no result: pCIP destab, PHOSPHO1 block, UBC9 SUMO inh)
COc1cc(CNC(=O)C2CC(O)CN2C(=O)Nc2ccccc2)cc(OC)c1OC (centres undefined)	none (no result: pCIP destab, PHOSPHO1 block, UBC9 SUMO inh)
CCOC(=O)c1sc(NC(=O)CSc2nc(C)cc(-c3ccccc3)n2)c(C#N)c1C	PHOSPHO1 block 88
Cc1cccc(NC(=O)c2nc[nH]c2C(=O)N2CCC(C)CC2)c1	none (no result: pCIP destab, PHOSPHO1 block, UBC9 SUMO inh)
O=C1SC(c2ccccc2)=N/C1=C/c1ccco1	PHOSPHO1 block 72.9
c1ccc(-c2nn3c(Cn4nnc5ccccc54)nnc3s2)cc1	PHOSPHO1 block 69.2
CC(=O)NC1N=C(C)N(c2ccccc2)C1=O (centres undefined)	PHOSPHO1 block 100
O=C(c1ccco1)[C@@H]1[C@@H]2C(=O)N(c3ccccc3)C(=O)[C@@H]2C2c3ccccc3C=CN21 (some centres undefined)	PHOSPHO1 block 84
Cc1cc(C)c(C)c(S(=O)(=O)N2CCN(C(=O)c3ccccn3)CC2)c1C	none (no result: pCIP destab, PHOSPHO1 block, UBC9 SUMO inh)
COC(=O)c1cnc(NC(=O)C2(C)CCN2C(=O)C(C)C)s1 (centres undefined)	none (no result: pCIP destab, PHOSPHO1 block, UBC9 SUMO inh)
Cc1c(NC(=O)COC(=O)c2ccc(Cl)nc2)c(=O)n(-c2ccccc2)n1C	none (no result: pCIP destab, PHOSPHO1 block, UBC9 SUMO inh)
CCc1cc(-c2n[nH]c(=S)n2Cc2ccccc2)cs1	PHOSPHO1 block 92
COc1cc(CNn2c(C)n[nH]c2=S)cc(Cl)c1OCc1ccc(F)cc1	PHOSPHO1 block 90
CCOC(=O)c1sc2cc([N+](=O)[O-])cc(SCC(=O)OC)c2c1N	PHOSPHO1 block 99
OC(c1ccccc1)c1nc(-c2cncnc2)cs1 (centres undefined)	none (no result: pCIP destab, PHOSPHO1 block, UBC9 SUMO inh)
c1coc(Cn2c(SCc3nc4ccccc4[nH]3)nnc2-c2cccs2)c1	PHOSPHO1 block 91.7
Nc1nc(SCC(=O)C23CC4CC(CC(C4)C2)C3)n[nH]1	PHOSPHO1 block 88
Cc1ccc(C)c(C(=O)CSc2n[nH]c(-c3ccncc3)n2)c1	PHOSPHO1 block 64
O=c1[nH]c(SCc2n[nH]c(=S)n2-c2ccccc2)nc2sc3c(c12)CCC3	PHOSPHO1 block 84.8
CCOC(=O)CN1NC2(CCC(C)CC2)NC1=S (centres undefined)	PHOSPHO1 block 95
CC(C)Nc1c([N+](=O)[O-])c(=O)oc2ccccc12	none
COc1ccc(OC)c(C2CC(=O)N3CN(c4ccc(C)c(Cl)c4)CSC3=C2C#N)c1 (centres undefined)	PHOSPHO1 block 79
Cc1ccc(C(=O)C2C(=O)c3ccccc3C2=O)cc1	none
Cc1cccc(C(=O)n2c(=S)nc3ccccn32)c1	PHOSPHO1 block 85
Cn1c(SCCCC(=O)c2ccc(F)cc2)nnc1-c1ccncc1	none
Cc1ccc(N2C(=O)Nc3ccccc3S2(=O)=O)cc1Cl	none
COc1cc(OC)c(C2CC(=O)N3CN(c4ccccc4)CSC3=C2C#N)cc1OC (centres undefined)	PHOSPHO1 block 103
COc1ccc2[nH]c(=O)c(CN(C3CCCCC3)C(c3nnnn3Cc3ccco3)C(C)C)cc2c1 (centres undefined)	NadD block 59
